# Sampled rows, rich in hits. Any-hit rate of the full collection: about 2.3%.
# ELG1 repair inh = ELG1-dependent DNA repair inhibition | AID 504467 | 330,000 tested, 2.3% active | Potency, µM (series often up to 46.1 µM), actives largely listed as inhibitors | HEK293T ELG1-luciferase reporter, luminescence, 16 h; DNA damage induced by 5-fluorouridine; also: nearly all actives have a fitted effect of over 55% in size
#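 In this reporter screen, reduction of luminescence relative to DMSO vehicle indicated activity. Compounds and 5-fluorouridine were added together to 2,000 cells per well, incubated for 16 hr at 37 °C, then developed with ONE-Glo.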
# TRPV1 PAM = enhances activation of the human vanilloid receptor TRPV1 | 320,000 tested, 0.02% active | TRPV1-expressing cells, Fluo-8 calcium influx, capsaicin EC20 potentiation | potentiation, % at 8.33 µM | Q8NER1; in the data active = potentiation above about 80%; inconclusive = between about 30% and that limit
# Target sequence (Q8NER1 whole entry, looked up): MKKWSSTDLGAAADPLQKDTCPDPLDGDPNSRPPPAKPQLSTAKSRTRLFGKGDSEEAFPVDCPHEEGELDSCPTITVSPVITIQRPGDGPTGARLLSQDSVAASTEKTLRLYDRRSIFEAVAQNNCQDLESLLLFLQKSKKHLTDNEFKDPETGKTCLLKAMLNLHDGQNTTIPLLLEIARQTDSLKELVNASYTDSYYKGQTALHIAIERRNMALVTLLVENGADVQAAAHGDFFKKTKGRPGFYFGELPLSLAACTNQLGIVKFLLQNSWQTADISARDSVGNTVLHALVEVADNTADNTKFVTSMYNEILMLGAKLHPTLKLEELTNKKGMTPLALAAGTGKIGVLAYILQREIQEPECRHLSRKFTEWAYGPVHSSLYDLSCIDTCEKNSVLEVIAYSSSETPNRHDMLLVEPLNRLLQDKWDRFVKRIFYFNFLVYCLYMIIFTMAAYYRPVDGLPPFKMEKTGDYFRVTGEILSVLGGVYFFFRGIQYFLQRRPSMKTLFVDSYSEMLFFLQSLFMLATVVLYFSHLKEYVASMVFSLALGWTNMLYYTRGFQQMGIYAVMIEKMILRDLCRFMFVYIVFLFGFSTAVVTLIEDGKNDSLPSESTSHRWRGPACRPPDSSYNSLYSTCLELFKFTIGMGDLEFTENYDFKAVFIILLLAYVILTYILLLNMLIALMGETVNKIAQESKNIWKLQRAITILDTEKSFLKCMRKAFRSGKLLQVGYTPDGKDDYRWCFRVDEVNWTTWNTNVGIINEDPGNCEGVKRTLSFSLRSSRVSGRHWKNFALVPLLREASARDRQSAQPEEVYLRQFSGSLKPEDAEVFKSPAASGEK
#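 TRPV1-expressing cells were cultured overnight at 35.5C and loaded with Fluo-8 calcium dye for 40 to 90 min at room temperature. After a 10 s baseline, compound was added and calcium influx was read kinetically for 3 min (ex 480/em 520 nm).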
# FUS suppressor = rescues growth of FUS-expressing yeast; AID 1347120; Potency, µM (titrated, usually from 76.6 µM), usual class: activators; 390,000 tested, 0.24% active; S. cerevisiae FUS-expressing, growth rescue, OD600, 24 h; also: nearly all actives have a fitted effect of over 55% in size
#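 S. cerevisiae expressing FUS from galactose induction served as the toxicity model. Growth after 24hr at 30C, read as absorbance at 600 nm, indicates suppression of toxicity; compounds dosed at several concentrations.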
# Giardia killer = kills Giardia lamblia; Giardia lamblia trophozoite viability; activity change, % at 7.66 µM, hits read low; 340,000 tested, 0.15% active; in the data active = activity change below about -80%; inconclusive = between about -30% and that limit;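 also: parasites exposed to compound for two days anaerobically before the ATP read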
#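 Trophozoites 100 cells/well + cpd; 48 hrs, 37 deg C, anaerobic. ATPLite 1-Step added, 15-30 min RT, luminescence read (ATP-based viability).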
# TRPV1 agonist = activates the human vanilloid receptor TRPV1; 320,000 tested, 0.19% active; AID 540275; activation, % at 8.33 µM; Q8NER1; TRPV1-expressing cells, Fluo-8 calcium influx, agonist mode; in the data active = activation above about 80%; inconclusive = between about 30% and that limit
#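 Fluo-8 calcium influx in TRPV1-expressing cells, kinetic read (ex 480/em 520 nm). Compound added and read 3 min for agonist activity, followed by capsaicin at EC20 final and 2 min further read for enhancement.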
# A number is an active result; - = inactive; ? = inconclusive; . = no result shown; ! = not active in a repeat. Unless noted, calls follow the shape of the dose curve; as a rule, active = well fitted curve in the direction sought with a large enough effect; inconclusive = small, poorly fitted or top-dose-only effect, or another doubt; inactive = no such curve, though single readings can be large; an effect the other way counts as inactive or inconclusive.
SMILES,ELG1 repair inh,TRPV1 PAM,FUS suppressor,Giardia killer,TRPV1 agonist
Cc1ccccc1-c1nc(CS(=O)(=O)CC(=O)Nc2c(C)cccc2C)c(C)o1,.,.,-,.,.
CN(C)c1ccc(NC(=O)c2cccc([N+](=O)[O-])c2)c2ccccc12,?,-,-,-,83
Cc1onc(-c2ccccc2)c1C(=O)Nc1ncc([N+](=O)[O-])s1,3.7µM,-,-,-94,-
O=C(Nc1ccc(Cl)cc1)/C(=C/c1cccc(O)c1)c1nc2ccccc2s1,25.9µM,-,-,-,-
O=C(N/N=C/c1cccnc1)c1ccccc1Br,-,-,-,-,-
COc1ccc(NS(=O)(=O)c2cc(NC(=O)C3=NN(c4ccccc4)C(=O)CC3)ccc2C)cc1,.,.,.,-,.
NNc1nc(Nc2ccccc2)nc(Nc2ccccc2)n1,16µM,-,-,-,?
COc1ccc(-c2sc3ccc(OC)cc3c2C#Cc2cncn2C)cc1,5.8µM,.,?,-,.
O=C(C[C@H]1C/C=C\C[C@@H](Cc2ccc(F)cc2)C(=O)OC[C@H]2CCCN2C1=O)N[C@H](CO)Cc1ccccc1,-,.,-,-,.
Cc1ccc(NC(=O)c2nc[nH]c2C(=O)NCCCCCNC(=O)OC(C)(C)C)cc1,23µM,-,?,-,-
CCn1c(SCC(=O)Nc2ccccc2)nc2nc3c(cc2c1=O)COC(C)(C)C3,10.3µM,?,-,-,-
CCc1nc(Nc2ccc(N3CCN(C(C)=O)CC3)cc2)c2oc3ccccc3c2n1,9.2µM,-,-,-,?
CCN(C(=O)c1sc2nc3n(c(=O)c2c1C)CCCC3)c1ccccc1F,.,.,-,.,.
CCOc1cc(NC(=O)c2ccco2)c(OCC)cc1NC(=O)CCc1ccccc1OC,21µM,-,-,-,-
O=C(Nc1cc(S(=O)(=O)N2CCOCC2)ccc1N1CCOCC1)c1ccccc1[N+](=O)[O-],-,.,-,-,.
COCCCn1c(N)c(-c2nc3ccccc3n2C)c2nc3ccccc3nc21,?,-,-,-,?
CCCN(CCC)C(=O)c1c2c(nc3ccccc13)C(=O)N(C1CCCCC1)C2,.,.,-,.,.
O=C(NCc1ccccc1)C(c1ccccc1)n1c(C2CC2)nc2ccccc21 (stereo not drawn),.,.,-,.,.
CN(CC(=O)Nc1ccccc1Br)C(=O)c1ccccc1-c1nc2ccccc2s1,21µM,-,?,-,?
CCc1ccc(NC(=O)c2cc(C)on2)cc1,?,-,-,-,?
COc1ccc(C(=O)Nc2nc3ccccc3s2)c(OC)c1,3.7µM,-,-,-95,-
Cc1cnc(NC(=O)c2nn(C)cc2[N+](=O)[O-])s1,-,-,-,-,-
COc1ccc(N2CCN(C(=O)CCS(=O)(=O)c3ccc4c(c3)NC(=O)C(C)S4)CC2)cc1 (stereo not drawn),-,-,-,-,-
CCn1c(SCC(=O)Nc2nccs2)nnc1-c1ccc(S(=O)(=O)N2CCCCCC2)cc1,21µM,-,-,-,-
O=C(c1ccc2c(c1)CCN2S(=O)(=O)c1ccccc1)N1CCN(c2ccc(F)cc2)CC1,-,-,18µM!,-,-
SMILES,ELG1 repair inh,TRPV1 PAM,FUS suppressor,Giardia killer,TRPV1 agonist
Cc1nc2c(OCc3ccccc3)cccn2c1N(C)C(=O)C1CCCCC1,.,.,-,.,.
COc1ccc2cc3cc(C(=O)NCCc4ccc(OC)c(OC)c4)oc3nc2c1,5.2µM,-,-,-,-
O=C(CSc1nc(=O)[nH]c2c1CCC2)Nc1cc(C(F)(F)F)ccc1Cl,.,.,-,.,.
O=C(N/N=C/c1cc([N+](=O)[O-])ccc1O)c1c[nH]c2ccccc12,8.2µM,-,-,-,-
C[C@H](CO)N1C[C@H](C)[C@@H](CN(C)S(=O)(=O)c2ccc(F)cc2)Oc2ccc(NC(=O)Nc3ccc4c(c3)OCO4)cc2C1=O,?,.,?,-,.
CCCn1c(-c2nonc2N)nc2ccccc21,16µM,-,-,-,-
O=C(CN1CCN(S(=O)(=O)N2CCOCC2)CC1)Nc1cc(Cl)ccc1Cl,20.6µM,-,-,-,-
CC(=O)/C=C1/C(=O)Nc2ccccc21,-,-,-,-,-
COc1ccc(-c2nnc3n(CCc4ccccc4)c(=O)c4ccccc4n23)c(OC)c1,8.2µM,-,-,-,-
COc1ccc(N2CC(NC(=O)C(=O)c3c[nH]c4ccccc34)CC2=O)cc1 (stereo not drawn),.,.,-,.,.
COc1cccc(/C=N/Nc2cc(-n3nc(C)cc3-c3ccccc3)ncn2)c1O,5.17µM,-,-,-,-
CC(=O)c1ccc(N2CCN(C(=O)Nc3ccc(Cl)cc3)CC2)cc1,16.4µM,-,-,-,83.8
Cc1nc(-c2ccccn2)nc(N2CCOCC2)c1Cl,?,-,-,-,-
COc1ccccc1NC(=O)CCNS(=O)(=O)c1ccc2c(c1)CCCC(=O)N2,.,.,-,.,.
COC(=O)[C@@]12OC[C@]34[C@H]([C@@H](O)[C@@H]1O)[C@@]1(C)C(=O)C(O[C@@H]5OC(CO)[C@@H](O)[C@@H](O)[C@@H]5O)=C[C@@H](C)[C@@H]1C[C@H]3OC(=O)[C@H](OC(=O)/C=C(\C)C(C)(C)OC(C)=O)[C@@H]24 (stereo partly drawn),6.51µM,-,-,?,-
O=c1[nH]c(C2CCN(S(=O)(=O)c3ccc(S(=O)(=O)NC4CC4)cc3)CC2)nc2c1nnn2Cc1ccc(F)cc1,?,-,?,-,-
Cc1cc2c(cc1S(=O)(=O)Nc1cccc(Cl)c1C)OCCN2C,.,.,-,.,.
Cc1ccc(NC(=O)C2CCCN(c3nnc(C)c4c(C)n(-c5ccccc5)nc34)C2)c(Cl)c1 (stereo not drawn),.,.,-,.,.
O=C(Nc1cccc(Cl)c1Cl)c1ccc2c(c1)N(Cc1cccc(Cl)c1)C(=O)c1ccccc1S2=O (stereo not drawn),.,.,-,.,.
Cn1nc(-c2ccncc2)nc2c(=O)n(C)c(=O)nc1-2,.,.,.,-88.0,.
COc1ccc(C(=O)N/N=C/c2c(CO)cnc(C)c2O)cc1,13µM,-,-,-,-
CCC(C)(C(=O)NC1CCCC1)N(C)C(=O)c1ccccn1 (stereo not drawn),-,89,-,-,-
O=C(Nc1ccc(N2CCN(C(=O)c3ccccc3)CC2)cc1)c1ccc2c(c1)OCCO2,15µM,-,.,-,-
Cc1ccc(S(=O)(=O)/N=C(\CCl)N2CCOCC2)cc1,15µM,-,.,-,-
CSc1ccccc1NC(=O)CN1CCN(c2ccccn2)CC1,-,-,-,-,-
Cc1cc2nc3ccc(=[N+](C)C)cc-3sc2cc1N,0.65µM,-,?,-,-
O=C(Nc1ccc(N2CCCC2)c(Cl)c1)c1ccco1,?,-,-,?,?
CN(C)c1ccc(NC(=O)CSC2=Nc3ccccc3C3=NC(CC(=O)NCc4ccccc4)C(=O)N23)cc1 (stereo not drawn),.,.,-,.,.
COc1cc2nc(SCc3ccc(Cl)cc3)n3nc(CCn4nc(C)cc4C)nc3c2cc1OC,.,.,-,.,.
